Inconclusive results are not listed. Active and inactive are the calls of the source. Calls come from the whole dose curve; as a rule, active = well fitted inhibition curve with a large enough effect; inconclusive = small, poorly fitted or top-dose-only effect; inactive = no such curve, though single readings can be large or run the other way.

This assay in a line: qHTS for Inhibitors of ATXN expression: Validation (AID 588378). Note: nearly all actives have a fitted effect of over 75% in size. Conditions: cell-based ATXN2 expression reporter assay, luminescence; series mostly up to 57.1 µM. An excerpt:
Spinocerebellar ataxia type 2 (SCA2) is a multisystem neurodegenerative disease caused by a dominantly-acting mutation leading to expansion of a polyQ domain in the ataxin-2 protein (ATXN2). SCA2 patients develop progressive ataxia and later lose function in other neuronal systems. Prominent parkinsonian signs develop in some patients. Similar to many neurodegenerative disorders, no symptomatic or disease-modifying treatments are known.
The primary objective of project is to identify compounds inhibiting ATXN2 expression and to test them for efficacy in SCA2 mouse models. To this end, in a collaboration between Dr. Daniel Scoles and scientists at NCGC, a cell-based assay adapted to high-throughput screening has been developed to screen the NIH Molecular Libraries Small Molecule Repository (MLSMR).
NIH Chemical Genomics Center [NCGC]
NIH Molecular Libraries Probe Centers Network [MLPCN]
Assay Submitter (PI): Stefan Pulst and Daniel Scoles, University of Utah
4 ul of HEK293-ATXN2-FFLuc cell suspension (TBD cells/microL in phenol-red free DMEM) are dispensed into Greiner white solid bottom 1536-well assay plates, yielding a final well density of TBD cells/well. Plates are incubated for 2 hrs at 37 degrees C in 5% humidified CO2 to allow cell attachment. Compounds are then transferred via Kalypsys pin tool equipped with 1536-pin array (10nl slotted pins, V&P Scientific, San Diego, CA). In addition, duplicate serial dilutions of the control compounds ChemBridge 5553825, a previously identified ATXN2 expression inhibitor, and a known luciferase inhibitor, are pin-transferred. After incubation at 37 degrees C in 5% humidified CO2 for 24 hrs, CellTiter-Fluor reagent (1 ul) (Promega, Madison, WI) is then added and plates are incubated for 30 minutes, before being transferred to a ViewLux high-throughput CCD imager (PerkinElmer), wherein single end-point fluorescence measurements are acquired using the 405 nm excitation/525 nm emission filter set to assess cell viability. Next, Bright-Glo luciferase substrate detection reagent (3 ul) (Promega, Madison, WI) is added to each well and incubated for an additional 5 minutes. Luminescence is then measured on the ViewLux imager equipped with a clear emission filter using a 2 sec exposure.
For orientation: qHTS replaces the single test concentration by a dilution series.
As to `CNC[C@H](O)c1cccc(O)c1`, the molecule was called inactive.
To `NC(N)=NC(=O)c1nc(Cl)c(N)nc1N` belongs “inactive”.
For `Cc1cn[nH]c1`, the molecule was called inactive.
For `Nc1nc2c(ncn2COCCO)c(=O)[nH]1`, the molecule was classed as inactive.
On to `CCC(C)N(C)C(=O)c1cc2ccccc2c(-c2ccccc2Cl)n1` (stereo not given), for which the molecule was classed as inactive.
For `O=C(O)COCCN1CCN(C(c2ccccc2)c2ccc(Cl)cc2)CC1` (stereo not given), the result was inactive.
For `CC(C[N+](C)(C)C)OC(N)=O` (stereo not given), the call was inactive.
Consider `O=C1CCC(N2C(=O)c3ccccc3C2=O)C(=O)N1` (stereo not given), for which the outcome was inactive.
On to `CC(C)C[C@H](NC(=O)[C@@H](O)[C@H](N)Cc1ccccc1)C(=O)O`, for which the molecule was called inactive.
In the case of `Cc1oncc1C(=O)Nc1ccc(C(F)(F)F)cc1`, the result was inactive.
For `Cc1[nH]c(=O)c(C#N)cc1-c1ccncc1`, the molecule was called inactive.
As to `Cc1cnc(NC(=O)C2=C(O)c3ccccc3S(=O)(=O)N2C)s1`, the molecule was classed as inactive.
For the molecule `c1ccc([C@H]2CN3CCSC3=N2)cc1`, the result was inactive.
As to `CCn1cc(C(=O)O)c(=O)c2cc(F)c(N3CCNC(C)C3)c(F)c21` (stereo not given), the outcome was inactive.
As to `NC(=O)c1cnccn1`, the call was inactive.
For `CC(C)(C)NCC(O)c1ccc(O)c(CO)c1` (stereo not given) the value was “inactive”.
Take `Cc1ccccc1C(OCCN(C)C)c1ccccc1` (stereo not given): the call was inactive.
For `Oc1ccc(C2CNCCc3c2cc(O)c(O)c3Cl)cc1` (stereo not given), the molecule was classed as inactive.
Take `CCCCNc1cc(C(=O)O)cc(S(N)(=O)=O)c1Oc1ccccc1`: the result was inactive.
As for `Nc1ccc(S(=O)(=O)Nc2ccnn2-c2ccccc2)cc1`, the result was inactive.
For `NNCCc1ccccc1` the value was “inactive”.
Take `CCCC(CCC)C(=O)O`: the molecule was classed as inactive.
`Nc1nc2ccc(OC(F)(F)F)cc2s1`: the result was inactive.
To `O=c1[nH]cnc2[nH]ncc12` belongs “inactive”; to `CC(=O)Oc1ccccc1C(=O)O`, “inactive”.
Regarding `CCOC(=O)N1CCC(=C2c3ccc(Cl)cc3CCc3cccnc32)CC1`, the call was inactive.
To `NC[C@H](O)c1ccc(O)c(O)c1` belongs “inactive”; to `NS(=O)(=O)c1cc2c(cc1Cl)NC=NS2(=O)=O`, “inactive”; to `Nc1ncnc2nc(-c3ccc(N4CCOCC4)nc3)cc(-c3cccc(Br)c3)c12`, “inactive”.
For `CC(C)(Sc1ccc(CCN(CCCCC2CCCCC2)C(=O)NC2CCCCC2)cc1)C(=O)O` the value was “inactive”; for `Clc1cccc(Cl)c1NC1=NCCN1`, “inactive”; for `O=c1n(CCCN2CCN(c3cccc(Cl)c3)CC2)nc2ccccn12`, “inactive”.
`C[C@]12CCC(=O)C=C1CC[C@@H]1[C@@H]2[C@@H](O)C[C@@]2(C)[C@H]1CC[C@]2(O)C(=O)CO`: the molecule was classed as inactive.
For `O=C1CCc2cc(OCCCCc3nnnn3C3CCCCC3)ccc2N1`, the outcome was inactive.
To `O=NN(CCCl)C(=O)NCCCl` belongs “inactive”; to `C1COC(NC(C2CC2)C2CC2)=N1`, “inactive”.
For `CCOC(=O)C1=C[C@]2(CC)CCCN3CCc4c(n1c1ccccc41)[C@@H]32`, the molecule was classed as inactive.
As to `NCCCC(N)(C(=O)O)C(F)F` (stereo not given), the result was inactive.
With `CC(C)NCC(O)COc1ccc(COCCOC(C)C)cc1` (stereo not given), the call was inactive.
On to `O=C(Nc1nc2ccccc2n1CCN1CCOCC1)c1cccc([N+](=O)[O-])c1`, for which the outcome was inactive.

The record behind these values is PubChem BioAssay (NCATS).
